The term AC50 denotes the concentration giving half of the maximal activity seen.

The source made the active and inactive calls. How the source made its calls: active means hit-call score of the fitted dose curve at least 0.9, where 1 is the maximum; inactive means score below 0.9.

The text below walks through data of PubChem BioAssay (EPA / NIEHS).

Read-out in the test: Matrix Metallopeptidase 1 (MMP1), MMP1 (gene 4312)
Nature of the test: BSK_MyoF_MMP1: BioMAP Diversity Plus: MyoF Assay for Matrix Metallopeptidase 1 (MMP1) Biomarker Activity (AID 2284268). The settings on record: primary human lung fibroblasts. Here is the method: BSK_MyoF is a cell-based, multiplexed-readout assay that uses lung fibroblasts, […], with measurements taken at 24 hours after chemical dosing in a microplate: 96-well plate.BSK_MyoF_MMP1 is an assay component measured in the BSK_MyoF assay. It measures […] antibody related to regulation of gene expression using ELISA technology.Data from the assay component BSK_MyoF_MMP1 was analyzed at the endpoint, BSK_MyoF_MMP1, in the positive analysis fitting direction relative to DMSO as the negative control and baseline of activity. Using a type of binding reporter, gain or loss-of-signal activity can be used to understand protein changes. To generalize the intended target to other relatable targets, this assay endpoint is annotated to the 'protease' intended target family, where the subfamily is 'matrix metalloproteinase'.
The levels of cell surface (or secreted, indicated by the prefix "s") biomarker endpoints were measured by ELISA. Overt cytotoxicity to cells in confluent adherent cultures (all systems other than the BT system) was assessed by measuring total protein levels using sulforhodamine B (SRB) staining in parallel cultures at the time of biomarker measurements, indicated as SRB endpoints. For proliferation assays for adherent cell types, individual cell types are cultured at sub-confluence and relative cell numbers quantified by SRB staining at time points optimized for each system (48 h: 3C and CASM3C systems; 72 h: BT and HDF3CGF systems; 96 h: SAg system). SRB was performed by staining cells with 0.1% SRB after fixation with 10% TCA and reading wells at 560 nm.Viability and proliferation of PBMC (T cells) was quantified by Alamar Blue reduction for the SAg and BT systems. For PBMC viability (referred to as PBMC Cytotoxicity within the assay endpoint names), cells were plated (75,000/well in a 96-well plate) and then chemical samples added for 1 h before addition of activators, SEB and TSST-1 (20 ng/mL final concentration each). Cells were incubated for 90 h. Then, Alamar Blue (20 uL/well) (Invitrogen, Cat DAL1100) was added for 6 h, and the plates were read with a fluorescence microplate reader at 546/580 nm (excitation/emission). For PBMC proliferation, cells were plated and activated as above but incubated for only 16 h prior to addition of Alamar Blue. Plates were read after 6 h.
Turning to `CCOc1nc(F)cc2nc(S(=O)(=O)Nc3c(Cl)cccc3C(=O)OC)nn12`, the outcome was inactive.
Turning to `C=CCOc1c(Br)cc(Br)cc1Br`, the result was inactive.
In the case of `CCCCNc1ccc(NCCCC)c2c1C(=O)c1ccccc1C2=O`, the result was inactive.
The same measure, in the same setting: the same measure for `CCCCCCCCc1ccc(Nc2ccc(CCCCCCCC)cc2)cc1`: “inactive”; for `CC(C)C(=O)C(C)C`: “inactive”; for `c1ccc2c(c1)ccc1cc3c(ccc4ccccc43)cc12`: “inactive”.
On the same count and under the same terms, for `c1ccc(-c2ccccn2)nc1` the value was “inactive”.
The same measure, in the same setting: for `C/C=C\C/C=C/CCCCCCCCOC(C)=O` the value was “inactive”.
Consider `O=C(Nc1ccccc1SSc1ccccc1NC(=O)c1ccccc1)c1ccccc1`, for which the result was inactive.
Turning to `COCc1c(C(C)C)nc(C(C)C)c(/C=C/[C@@H](O)C[C@@H](O)CC(=O)O)c1-c1ccc(F)cc1`, the half-maximal activity concentration (AC50) is 0.0515 µM (active).
For the compound `C=CC=CC=CCCCCC`, the outcome was inactive.
The same measure, in the same setting: for `O=Nc1ccc(O)cc1` the value was “inactive”; for `S=C(NC1CCCCC1)NC1CCCCC1`, “inactive”; for `C=CCOCC(O)CCl` (configuration not stated), “inactive”.
For `CC(C)(c1cc(Br)c(OCCO)c(Br)c1)c1cc(Br)c(OCCO)c(Br)c1`, the AC50 was 9.32 µM (active).
Regarding `c1ccc2c(c1)ccc1ncccc12`, the result was inactive.
`CCCCC(CC)COC(=O)c1ccccc1O` (configuration not stated): the concentration at half-maximal activity (AC50) is 10 µM (active).
As to `CCO[Si](CCCN=C=O)(OCC)OCC`, the outcome was inactive.
Regarding `O=C(Cl)c1cc(C(=O)Cl)cc(C(=O)Cl)c1`, the AC50 was 31.9 µM (active).
For the compound `COc1ccc2nc(N)sc2c1`, the outcome was inactive.
Still for that read-out and setting: for `C#CC1(O)CC[C@H]2[C@@H]3CCC4=CCCC[C@@H]4[C@H]3CC[C@@]21C` (some centres not stated) the value was “inactive”.
On to `N#[N+]c1ccc2c(S(=O)(=O)[O-])cccc2c1O`, for which the result was inactive.
For the compound `C=CC(=O)OCC(Br)CBr` (configuration not stated), the result was inactive.
As to `CC1OC1C1CCC2(C)OC2C1` (configuration not stated), the outcome was inactive.
For `CCCCCCCCCCCCCCCC[N+](C)(C)CC`, the AC50 is 9.34 µM (active).
On to `O=c1c2ccccc2oc2ccccc12`, for which the result was inactive.
Take `CCCCC/C=C\C/C=C\CCCCCCCC(=O)OC`: the AC50 was 31.2 µM (active).
